# This is one part of a sample in which the strongest signals are shown more often than they occur.
# B1: XTP3-B-MRH2 (Homo sapiens), Q96DZ1 (protein)
# chain: EFLSGSYCFRGGVGWWKYEFCYGKHVHQYHEDKDSGKTSVVVGTWNQEEHIEWAKKNTARAYHLQDDGTQTVRMVSHFYGNGDICDITDKPRQVTVKLKCKESDSPHAVTVYMLEPHSCQYILGVESPVICKILDTA
# Legend:
# Assay in all cases: glycan array binding signal (z-score within array); higher = stronger binding
# Details in all cases: glycan notation: IUPAC condensed, linker removed
# [1] = molecular target: Fuc(a1-2)Gal(b1-3)[Fuc(a1-4)]GlcNAc(b1-3)[Fuc(a1-3)[Gal(b1-4)]GlcNAc(b1-6)]Gal(b1-4)Glc
# Summary of the method: (§1)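 The binding signal is a Z-score computed within each array and averaged over linkers. Arrays of the same protein sequence at different concentrations or buffers were also averaged together. Data originate from 3228 arrays in the Consortium for Functional Glycomics database, kept only where the protein sequence was available.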
# [2] = molecular target: Fuc(a1-2)Gal(b1-4)Fuc(a1-3)]GlcNAc(b1-2)Man(a1-3)[Fuc(a1-2)Gal(b1-4)[Fuc(a1-3)]GlcNAc(b1-2)Man(a1-6)]Man(b1-4)GlcNAc(b1-4)GlcNAc
# Summary of the method: as §1
# [3] = molecular target: Fuc(a1-2)Gal(b1-4)[Fuc(a1-3)]GlcNAc(b1-3)Gal(b1-4)[Fuc(a1-3)]GlcNAc
# Summary of the method: as §1
# Fuc(a1-2)Gal6S(b1-4)Glc = molecular target: Fuc(a1-2)Gal6S(b1-4)Glc
# Summary of the method: as §1
# [4] = molecular target: Fuc(a1-2)[Gal(a1-3)]Gal(b1-3)GlcNAc(b1-2)Man(a1-3)[Fuc(a1-2)[Gal(a1-3)]Gal(b1-3)GlcNAc(b1-2)Man(a1-6)]Man(b1-4)GlcNAc(b1-4)GlcNAc
# Summary of the method: as §1
# [5] = molecular target: Fuc(a1-2)[Gal(a1-3)]Gal(b1-4)Glc
# Summary of the method: as §1
# [6] = molecular target: Fuc(a1-2)[Gal(a1-3)]Gal(b1-4)GlcNAc(b1-2)Man(a1-3)[Fuc(a1-2)[Gal(a1-3)]Gal(b1-4)GlcNAc(b1-2)Man(a1-6)]Man(b1-4)GlcNAc(b1-4)GlcNAc
# Summary of the method: as §1
# [7] = molecular target: Fuc(a1-2)[GalNAc(a1-3)]Gal(b1-4)[Fuc(a1-3)]GlcNAc
# Summary of the method: as §1
# [8] = molecular target: Fuc(a1-3)[Gal(b1-4)]GlcNAc(b1-3)Gal(b1-3)[Fuc(a1-4)]GlcNAc
# Summary of the method: as §1
# [9] = molecular target: Fuc(a1-3)[Gal(b1-4)]GlcNAc(b1-3)GalNAc
# Summary of the method: as §1
# [10] = molecular target: Fuc(a1-3)[Gal(b1-4)]GlcNAc6S
# Summary of the method: as §1
# Fuc(a1-4)GlcNAc = molecular target: Fuc(a1-4)GlcNAc
# Summary of the method: as §1
# Fuc(b1-3)GlcNAc = molecular target: Fuc(b1-3)GlcNAc
# Summary of the method: as §1
# [11] = molecular target: Gal(a1-4)Gal(b1-3)GlcNAc(b1-2)Man(a1-3)[Gal(a1-4)Gal(b1-3)GlcNAc(b1-2)Man(a1-6)]Man(b1-4)GlcNAc(b1-4)GlcNAc
# Summary of the method: as §1
# Gal(b1-2)Gal = molecular target: Gal(b1-2)Gal
# Summary of the method: as §1
# [12] = molecular target: Gal(b1-3)GalNAc(a1-3)[Fuc(a1-2)]Gal(b1-4)GlcNAc
# Summary of the method: as §1
# [13] = molecular target: Gal(b1-3)GlcNAc(b1-3)Gal(b1-4)Glc
# Summary of the method: as §1
# [14] = molecular target: Gal(b1-3)[Fuc(a1-4)]GlcNAc(b1-3)Gal(b1-3)[Fuc(a1-4)]GlcNAc
# Summary of the method: as §1
# [15] = molecular target: Gal(b1-3)[Fuc(a1-4)]GlcNAc(b1-6)GalNAc
# Summary of the method: as §1
# [16] = molecular target: Gal(b1-4)GlcNAc(b1-2)Man(a1-6)[Man(a1-3)]Man(b1-4)GlcNAc(b1-4)GlcNAc
# Summary of the method: as §1
# [17] = molecular target: Gal(b1-4)GlcNAc(b1-3)Gal(b1-4)GlcNAc
# Summary of the method: as §1
# [18] = molecular target: Gal(b1-4)GlcNAc(b1-3)Gal(b1-4)GlcNAc(b1-2)Man(a1-3)[Gal(b1-4)GlcNAc(b1-3)Gal(b1-4)GlcNAc(b1-2)Man(a1-6)]Man(b1-4)GlcNAc(b1-4)GlcNAc
# Summary of the method: as §1
# [19] = molecular target: Gal(b1-4)GlcNAc(b1-3)Gal(b1-4)GlcNAc(b1-3)Gal(b1-4)GlcNAc(b1-3)Gal(b1-4)GlcNAc(b1-3)Gal(b1-4)GlcNAc(b1-2)[Gal(b1-4)GlcNAc(b1-3)Gal(b1-4)GlcNAc(b1-3)Gal(b1-4)GlcNAc(b1-3)Gal(b1-4)GlcNAc(b1-3)Gal(b1-4)GlcNAc(b1-6)]Man(a1-6)[Gal(b1-4)GlcNAc(b1-3)Gal(b1-4)GlcNAc(b1-3)Gal(b1-4)GlcNAc(b1-3)Gal(b1-4)GlcNAc(b1-3)Gal(b1-4)GlcNAc(b1-2)Man(a1-3)]Man(b1-4)GlcNAc(b1-4)[Fuc(a1-6)]GlcNAc
# Summary of the method: as §1
# [20] = molecular target: Gal(b1-4)GlcNAc(b1-3)[GlcNAc(b1-6)]Gal(b1-4)GlcNAc
# Summary of the method: as §1
# [21] = molecular target: Gal(b1-4)GlcNAc(b1-6)[Gal(b1-4)GlcNAc(b1-3)]GalNAc
# Summary of the method: as §1
# [22] = molecular target: Gal3S(b1-3)[Fuc(a1-4)]GlcNAc
# Summary of the method: as §1
# GalNAc(a1-3)GalNAc = molecular target: GalNAc(a1-3)GalNAc
# Summary of the method: as §1
# GalNAc(b1-3)GalNAc = molecular target: GalNAc(b1-3)GalNAc
# Summary of the method: as §1
# GalNAc(b1-4)Gal(b1-4)Glc = molecular target: GalNAc(b1-4)Gal(b1-4)Glc
# Summary of the method: as §1
# GalNAc(b1-4)GlcNAc = molecular target: GalNAc(b1-4)GlcNAc
# Summary of the method: as §1
# [23] = molecular target: GalNAc(b1-4)GlcNAc(b1-2)Man(a1-3)[GalNAc(b1-4)GlcNAc(b1-2)Man(a1-6)]Man(b1-4)GlcNAc(b1-4)GlcNAc
# Summary of the method: as §1
# [24] = molecular target: GalNAc3S(b1-4)[Fuc(a1-3)]GlcNAc
# Summary of the method: as §1
# [25] = molecular target: GlcNAc(b1-2)Man(a1-3)[GlcNAc(b1-2)Man(a1-6)]Man(b1-4)GlcNAc(b1-4)[Fuc(a1-6)]GlcNAc
# Summary of the method: as §1
# [26] = molecular target: GlcNAc(b1-2)[GlcNAc(b1-6)]Man(a1-6)[GlcNAc(b1-2)Man(a1-3)]Man(b1-4)GlcNAc(b1-4)GlcNAc
# Summary of the method: as §1
# [27] = molecular target: GlcNAc(b1-3)Gal(b1-4)GlcNAc(b1-2)[GlcNAc(b1-3)Gal(b1-4)GlcNAc(b1-6)]Man(a1-6)[GlcNAc(b1-3)Gal(b1-4)GlcNAc(b1-2)Man(a1-3)]Man(b1-4)GlcNAc(b1-4)GlcNAc
# Summary of the method: as §1
# [28] = molecular target: Kdn(a2-3)Gal(b1-4)[Fuc(a1-3)]GlcNAc
# Summary of the method: as §1
# [29] = molecular target: Neu5Ac(a2-3)Gal(b1-3)GlcNAc(b1-6)GalNAc
# Summary of the method: as §1
# [30] = molecular target: Neu5Ac(a2-3)Gal(b1-4)GlcNAc(b1-2)[Neu5Ac(a2-3)Gal(b1-4)GlcNAc(b1-4)]Man(a1-3)[GlcNAc(b1-4)][Neu5Ac(a2-3)Gal(b1-4)GlcNAc(b1-2)[Neu5Ac(a2-3)Gal(b1-4)GlcNAc(b1-6)]Man(a1-6)]Man(b1-4)GlcNAc(b1-4)GlcNAc
# Summary of the method: as §1
# [31] = molecular target: Neu5Ac(a2-3)Gal(b1-4)GlcNAc(b1-3)Gal(b1-4)[Fuc(a1-3)]GlcNAc
# Summary of the method: as §1
# [32] = molecular target: Neu5Ac(a2-6)Gal(b1-4)GlcNAc(b1-2)Man(a1-6)[Gal(b1-4)GlcNAc(b1-2)Man(a1-3)]Man(b1-4)GlcNAc(b1-4)GlcNAc
# Summary of the method: as §1
# [33] = molecular target: Neu5Ac(a2-6)Gal(b1-4)GlcNAc(b1-3)Gal(b1-4)GlcNAc(b1-3)GalNAc
# Summary of the method: as §1
# [34] = molecular target: Neu5Ac(a2-6)GlcNAc(b1-4)GlcNAc(b1-4)GlcNAc
# Summary of the method: as §1
# [35] = molecular target: Neu5Ac(a2-8)Neu5Ac(a2-8)Neu5Ac
# Summary of the method: as §1
# [36] = molecular target: Neu5Ac9Ac(a2-3)Gal(b1-4)GlcNAc
# Summary of the method: as §1
# [37] = molecular target: Neu5Gc(a2-8)Neu5Ac(a2-3)Gal(b1-4)GlcNAc
# Summary of the method: as §1
# [38] = molecular target: Neu5Gc(a2-8)Neu5Gc(a2-3)Gal(b1-4)GlcNAc
# Summary of the method: as §1
binder,measurement,setting,value
B1,glycan array binding signal (z-score),[1],2.32
same,glycan array binding signal (z-score),[2],2.2
same,glycan array binding signal (z-score),[3],-0.464
same,glycan array binding signal (z-score),Fuc(a1-2)Gal6S(b1-4)Glc,0.258
same,glycan array binding signal (z-score),[4],2.72
same,glycan array binding signal (z-score),[5],1.19
same,glycan array binding signal (z-score),[6],2.95
same,glycan array binding signal (z-score),[7],-0.177
same,glycan array binding signal (z-score),[8],-2.1
same,glycan array binding signal (z-score),[9],-0.079
same,glycan array binding signal (z-score),[10],-0.412
same,glycan array binding signal (z-score),Fuc(a1-4)GlcNAc,2.2
same,glycan array binding signal (z-score),Fuc(b1-3)GlcNAc,-0.321
same,glycan array binding signal (z-score),[11],0.355
same,glycan array binding signal (z-score),Gal(b1-2)Gal,-0.575
same,glycan array binding signal (z-score),[12],0.353
same,glycan array binding signal (z-score),[13],0.052
same,glycan array binding signal (z-score),[14],3.38
same,glycan array binding signal (z-score),[15],-0.084
same,glycan array binding signal (z-score),[16],2.47
same,glycan array binding signal (z-score),[17],0.386
same,glycan array binding signal (z-score),[18],3.21
same,glycan array binding signal (z-score),[19],-0.908
same,glycan array binding signal (z-score),[20],0.199
same,glycan array binding signal (z-score),[21],0.934
same,glycan array binding signal (z-score),[22],0.892
same,glycan array binding signal (z-score),GalNAc(a1-3)GalNAc,5.08
same,glycan array binding signal (z-score),GalNAc(b1-3)GalNAc,-1.03
same,glycan array binding signal (z-score),GalNAc(b1-4)Gal(b1-4)Glc,-0.842
same,glycan array binding signal (z-score),GalNAc(b1-4)GlcNAc,2.09
same,glycan array binding signal (z-score),[23],-0.025
same,glycan array binding signal (z-score),[24],0.236
same,glycan array binding signal (z-score),[25],-0.201
same,glycan array binding signal (z-score),[26],1.7
same,glycan array binding signal (z-score),[27],0.276
same,glycan array binding signal (z-score),[28],-0.353
same,glycan array binding signal (z-score),[29],1.44
same,glycan array binding signal (z-score),[30],-1.25
same,glycan array binding signal (z-score),[31],-0.481
same,glycan array binding signal (z-score),[32],-0.687
same,glycan array binding signal (z-score),[33],-0.693
same,glycan array binding signal (z-score),[34],0.385
same,glycan array binding signal (z-score),[35],0.237
same,glycan array binding signal (z-score),[36],-0.6
same,glycan array binding signal (z-score),[37],0.283
same,glycan array binding signal (z-score),[38],2.85
